± gives the standard deviation. Some results are limits rather than exact numbers.

In the test the test system is MILI (PIWIL2) piRISC loaded with piRNA #1 (26 nt). Description: pre-steady-state target cleavage rate (min^-1); guide: piRNA #1 5'p-UGAGGUAGUAGGUUGUAUAGUAUCCA; MIWI and MILI are mouse PIWI proteins and EfPiwi is from a freshwater sponge; tags in brackets are library labels; higher = faster piRNA-guided slicing of the target. The following applies: auxiliary factor: 500 nM mouse GTSF1. Put shortly:
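Cleave-'n-Seq: a transcribed, DNA-blocked target RNA library (0.1 nM) was mixed with 1 nM active affinity-purified piRISC carrying one synthetic guide, with or without 500 nM GTSF1 partner protein, in HEPES–potassium acetate buffer at 33 °C for 0–8 or 0–960 min. Uncleaved targets were sequenced and normalised to depth and to weakly complementary targets. Three trials were pooled, and k3 was capped at 0.0001 min^-1. The pre-steady-state cleavage rate came from a burst-and-steady-state fit.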
Regarding GGAGACCUAACUAUUCAUCCUACUACCUCA, the “pre-steady-state target cleavage rate” value is 0.322 ± 0.043. With GGAGACCUAUGAAUACAACCUACUAGCCUCA the figure was 0.00742 ± 0.0038; with GGAGAGGAUACUAUUCUACCUACUACCUCA, 0.179 ± 0.013; with GGAGACCUUACUUUACAACCUAGUACCUCA, 0.047 ± 0.011. In the case of GGAGACCUAUGAAACAACCUACUACCUCA, the “pre-steady-state target cleavage rate” value is 0.00673 ± 0.0031.

Take GGAGACCUAUGUAGACAACCUACUACCUCA: the “pre-steady-state target cleavage rate” value stood at 0.0173 ± 0.0042. The same measure for GGAGACCUAUGUAUACAACCUACUACGUGA: 0.0238 ± 0.0053; for GGAGACCUAACUUUACAACCUACUACCUGA: 0.0891 ± 0.041; for GGAGAGGAUUCUAUACAUCCUACUACCUCA: 0.263 ± 0.013. The same measure for GGAGUGGAUACUAUACAACGUAGUACCUCA: 0.0167 ± 0.0028; for GGAGACGAUACUUUACUACCUACUACCUCA: 0.179 ± 0.012. With GGAGACCUAUCUAUACAACCUACCUACCUCA the figure was 0.0519 ± 0.0097; with GGAGACCUUACUAAACUACCUACUACCUCA, 0.104 ± 0.013; with GGAGACCUAUGUAUACAACCUACUACCUACA, 0.0588 ± 0.0083. Take GGAGACCUAUGAUAUGUAUCCUACUACCUCA: the “pre-steady-state target cleavage rate” value was determined as 0.0082 ± 0.0021.

For GGAGACCUUCUAUACAACCUACUACCUCA, the “pre-steady-state target cleavage rate” value was found to be 0.0879 ± 0.016. The same measure for GGAGACCAUACUAUUCAACCUUCUACCUCA: 0.00695 ± 0.0026; for GGAGACCUUACUAAACAACCUAGUACCUCA: 0.0259 ± 0.0068; for GGAGACCUAUCUAUACAACGUACUACGUCA: 0.00657 ± 0.0026.

As for GGAGACCUAACUAAACAACCUACUUCCUCA, the “pre-steady-state target cleavage rate” value was found to be 0.0346 ± 0.013. As to GGAGUGGAUAGUAUAGAACCUACUACCUCA, the “pre-steady-state target cleavage rate” value was 0.146 ± 0.013. With GGAGACCUUACUAUACAAGCAACUACCUCA the figure was 0.0104 ± 0.0031. Consider GGAGACCUAACUAUACAACCUACGACCUCA, for which the “pre-steady-state target cleavage rate” value was found to be 0.129 ± 0.027.

Take GGAGACCUAUGAUAUCUACCUACUACGUCA: the “pre-steady-state target cleavage rate” value is under 0.0001.

These data come from the supplement of paper PMC10338343.
